About 83,000 compounds went through this panel and 20% of them were active in at least one assay; those are over-represented in the sample as a whole.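 Assay: single dose, 48 h. Readout: percent growth (0 = no net growth; negative = cell death). Active: <10.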 Calls of active or inactive are those of the source.
These compounds were tested on ACHN renal (assay: NCI-60 one-dose screen, 48 h (100 = growth as untreated, 0 = no growth, -100 = all killed)). Settings: 10 µM unless noted.

SMILES	growth
CC1=Cc2ccccc2OC12C=Cc1ccccc1O2 (configuration not stated)	88.4% (inactive)
NS(=O)(=O)c1ccc(CCn2c(-c3ccc(C(=O)O)cc3)nc(-c3ccccc3)c2-c2ccccc2)cc1	103% (inactive)
COc1ccc(/C=N\NC(=O)c2cnn(CC(O)c3ccccc3)c2N)cc1OCc1ccc(Cl)cc1 (configuration not stated)	58.6% (inactive)
CNc1sc(S(=O)(=O)NC)nc1S(=O)(=O)c1ccc(C)cc1	101% (inactive)
C=C(C)[C@@H]1CC[C@]2(C(=O)N3CCN(C)CC3)CC[C@]3(C)[C@H](CC[C@@H]4[C@@]5(C)CC[C@H](OP(=O)(OCC)OCC)C(C)(C)[C@@H]5CC[C@]43C)[C@@H]12	83.6% (inactive)
NS(=O)(=O)c1ccc(Nc2nc(Nc3ccccc3)nc(N3N=C(c4ccc(Cl)cc4)CC3c3ccc(Cl)cc3)n2)cc1 (configuration not stated)	32.6% (inactive)
COc1cc(C(C)=C(c2ccc(OCCN(C)C)cc2)c2ccc(OCCN(C)C)cc2)ccc1F	105% (inactive)
CN1CCN(c2ccc(Nc3nc(NCCCNS(=O)(=O)c4ccc(F)cc4)c4sccc4n3)cc2)CC1	70.4% (inactive)
CCOC(=O)c1c(NC(=O)c2ccc(C(F)(F)F)cc2)sc2c(CN3CCN(C)CC3)c(O)ccc12	-89.4% (active)
CC(O)c1cccc(/C(N)=N/C(N)=N/c2nc3ccccc3s2)c1 (configuration not stated)	86.6% (inactive)
C#Cc1cc(C(=O)Nc2ccc(CNCCN3CCOCC3)c(C(F)(F)F)c2)ccc1C	98.4% (inactive)
COc1ccc(/C=N/NC(=O)CSc2nc(-c3cnccn3)cc(-c3cccs3)c2C#N)cc1	74% (inactive)

From PubChem BioAssay (NCI)
